Assay results: PubChem BioAssay (NCATS)
Results filed as inconclusive are left out. The source made the active and inactive calls. Unless noted, the call rests on the fitted dose curve.

molecular target: Glucocorticoid receptor (Homo sapiens) (UniProt P04150); assay: GR-EFC Redistribution (AID 451); details: CHO-K1 GR-EFC translocation, beta-gal luminescence, 2 h; further: potency means the concentration at half of the fitted maximal effect
Method in brief: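 Translocation of GR-ED fusion to nuclear EA restores b-gal, read by luminescence after 1 h room-temperature detection. Engineered CHO-K1 biosensor cells, 1,000/well, exposed 2 h at 37 C to titrations up to 46 uM final.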

Sequence of Glucocorticoid receptor (Homo sapiens) (P04150 whole entry, looked up, the tested form may be a part): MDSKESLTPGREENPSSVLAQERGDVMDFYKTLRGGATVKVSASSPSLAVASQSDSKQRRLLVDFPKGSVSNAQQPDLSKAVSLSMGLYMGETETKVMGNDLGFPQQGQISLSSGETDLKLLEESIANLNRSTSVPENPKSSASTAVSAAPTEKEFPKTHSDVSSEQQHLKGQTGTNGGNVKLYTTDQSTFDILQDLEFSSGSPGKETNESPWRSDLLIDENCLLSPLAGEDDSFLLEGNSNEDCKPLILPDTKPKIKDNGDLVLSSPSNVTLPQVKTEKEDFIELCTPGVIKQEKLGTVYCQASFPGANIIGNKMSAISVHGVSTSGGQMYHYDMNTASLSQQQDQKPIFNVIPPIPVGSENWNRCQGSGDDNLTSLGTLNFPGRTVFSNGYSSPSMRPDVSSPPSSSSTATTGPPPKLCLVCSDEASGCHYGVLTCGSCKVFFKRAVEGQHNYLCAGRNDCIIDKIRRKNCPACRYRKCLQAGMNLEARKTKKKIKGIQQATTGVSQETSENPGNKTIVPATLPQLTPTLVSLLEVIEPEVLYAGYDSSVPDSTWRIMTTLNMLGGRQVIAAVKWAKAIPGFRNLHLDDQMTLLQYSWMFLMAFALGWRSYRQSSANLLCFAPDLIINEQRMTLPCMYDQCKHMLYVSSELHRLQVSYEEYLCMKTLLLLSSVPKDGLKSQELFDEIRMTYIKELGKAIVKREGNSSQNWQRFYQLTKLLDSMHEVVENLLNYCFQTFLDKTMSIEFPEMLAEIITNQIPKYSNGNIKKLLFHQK

Potency, inactive:
CN(C)Cc1ccccc1-c1cc(N(C)Cc2ccco2)ncn1 > 46 µM, c1cncc(-c2cncnc2NC2CCNCC2)c1 > 46 µM, Cn1cc(-c2nc3cnc(Oc4ccccc4)nc3n(C)c2=O)c2ccccc21 > 46 µM, CN(C)c1ncc2nc(-c3ccccc3)c(=O)n(-c3ccccc3)c2n1 > 46 µM, CN1CCN(c2ncc3nc(-c4cc(F)cc(F)c4)c(=O)n(C4CC4)c3n2)CC1 > 46 µM, O=c1c(-c2ccc(F)cc2)nc2cnc(N3CCNCC3)nc2n1Cc1ccc(F)cc1 > 46 µM, O=c1c(-c2cc(F)cc(F)c2)nc2cncnc2n1-c1ccccc1 > 46 µM, CN(Cc1ccco1)c1ncncc1-c1ccccc1Cl > 46 µM, CN1CCN(c2ncncc2-c2ccc(C(=O)N(C)C)cc2)CC1 > 46 µM, CC(=O)NCCNc1ncncc1-c1ccccc1C > 46 µM, COCCn1c(=O)cnc2cnc(Oc3ccccc3)nc21 > 46 µM, COCCn1c(=O)c(-c2ccc(Cl)cc2)nc2cnc(Oc3cccc(Cl)c3)nc21 > 46 µM, COc1ccc(CNc2ccnc(-c3ccc4c(c3)OCO4)n2)c(OC)c1 > 46 µM, COc1ncc2nc(-c3cc(F)cc(F)c3)c(=O)n(C)c2n1 > 46 µM, COc1cccc(Nc2ncc3nc(-c4ccccc4)c(=O)n(Cc4cccs4)c3n2)c1 > 46 µM, COc1ccc(-c2nc3cnc(N4CCN(C)CC4)nc3n(Cc3ccc(F)cc3)c2=O)cc1 > 46 µM, COCCn1c(=O)c(-c2cc(F)cc(F)c2)nc2cnc(N3CCOCC3)nc21 > 46 µM, CN(C)c1ncnc2ccc(-c3cccnc3)cc12 > 46 µM, CCNc1ncc2nc(-c3cn(C)c4ccccc34)c(=O)n(Cc3cccc(OC)c3)c2n1 > 46 µM, COc1ccc(Oc2ncc3nc(C)c(=O)n(-c4ccccc4)c3n2)cc1 > 46 µM, CN(C)Cc1ccccc1-c1nc(NCc2cccs2)c2ccccc2n1 > 46 µM, CN(Cc1ccco1)c1ncncc1-c1cccc(C#N)c1 > 46 µM, O=c1c(-c2ccc(F)cc2)nc2cnc(N3CCOCC3)nc2n1Cc1cccs1 > 46 µM, CCNc1ncc2nc(-c3ccc(Cl)cc3)c(=O)n(C[C@H]3CCCO3)c2n1 > 46 µM, COc1ccc(-n2c(=O)c(-c3cccs3)nc3cnc(N(C)C)nc32)cc1 > 46 µM, Cn1cc(-c2nc3cnc(Oc4ccccc4)nc3n(C3CC3)c2=O)c2ccccc21 > 46 µM, O=c1c(-c2cccs2)nc2cnc(N3CCOCC3)nc2n1Cc1ccc(F)cc1 > 46 µM, O=c1c(-c2ccc(F)cc2)nc2cnc(Nc3ccccc3)nc2n1C[C@H]1CCCO1 > 46 µM, O=c1c(-c2cc(F)cc(F)c2)nc2cncnc2n1Cc1ccccc1 > 46 µM, c1ccc(Nc2cc(-c3ccoc3)ncn2)cc1 > 46 µM, COc1ccc(Oc2ncc3nc(-c4cn(C)c5ccccc45)c(=O)n(C4CC4)c3n2)cc1 > 46 µM, COCCNc1ncncc1-c1c(C)noc1C > 46 µM, Cc1noc(C)c1-c1ccc2ncnc(Nc3ccc(F)cc3)c2c1 > 46 µM, O=c1c(-c2cccs2)nc2cnc(N3CCOCC3)nc2n1Cc1cccs1 > 46 µM, Cc1noc(C)c1-c1ccc2ncnc(N(C)C)c2c1 > 46 µM, CC(=O)NCCNc1ncnc2ccc(-c3c(C)noc3C)cc12 > 46 µM, CN(C)c1ncc2nc(-c3cn(C)c4ccccc34)c(=O)n(C[C@H]3CCCO3)c2n1 > 46 µM, CN1CCN(c2ncc3nc(-c4ccc(Cl)cc4)c(=O)n(Cc4cccs4)c3n2)CC1 > 46 µM, CN(Cc1ccco1)c1ncncc1-c1ccoc1 > 46 µM

molecular target: Mitogen-activated protein kinase 10 (Mus musculus) (UniProt Q61831); assay: JNK3 AlphaScreen Assay (AID 530; active means well fitted curve in either direction with a large enough effect, not every such curve was filed as active;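 further: kinase came from lysate of stimulated human HepG2 cells; signal reports phosphorylation of biotinylated GST-cJun 1-79 at Ser73 with 10 µM ATP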); details: JNK3 lysate, c-Jun phosphorylation; series mostly up to 57.1 µM
Method in brief: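 qHTS titrations with 15 min compound pre-incubation before adding ATP (10 uM final). Read-out: AlphaScreen of Ser73-phosphorylated biotin-GST-cJun using HepG2 lysate JNK3 activated by IL-1β and TNFα.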

outcome, inactive:
CN(C)Cc1ccccc1-c1cc(N(C)Cc2ccco2)ncn1, c1cncc(-c2cncnc2NC2CCNCC2)c1, Cn1cc(-c2nc3cnc(Oc4ccccc4)nc3n(C)c2=O)c2ccccc21, CN(C)c1ncc2nc(-c3ccccc3)c(=O)n(-c3ccccc3)c2n1, CN1CCN(c2ncc3nc(-c4cc(F)cc(F)c4)c(=O)n(C4CC4)c3n2)CC1, O=c1c(-c2ccc(F)cc2)nc2cnc(N3CCNCC3)nc2n1Cc1ccc(F)cc1, O=c1c(-c2cc(F)cc(F)c2)nc2cncnc2n1-c1ccccc1, CN(Cc1ccco1)c1ncncc1-c1ccccc1Cl, O=c1cnc2cnc(N3CCOCC3)nc2n1CCc1ccccc1, CN1CCN(c2ncncc2-c2ccc(C(=O)N(C)C)cc2)CC1, CC(=O)NCCNc1ncncc1-c1ccccc1C, COCCn1c(=O)cnc2cnc(Oc3ccccc3)nc21, COCCn1c(=O)c(-c2ccc(Cl)cc2)nc2cnc(Oc3cccc(Cl)c3)nc21, COc1ccc(CNc2ccnc(-c3ccc4c(c3)OCO4)n2)c(OC)c1, COc1ncc2nc(-c3cc(F)cc(F)c3)c(=O)n(C)c2n1, COc1cccc(Nc2ncc3nc(-c4ccccc4)c(=O)n(Cc4cccs4)c3n2)c1, COCCn1c(=O)c(-c2cc(F)cc(F)c2)nc2cnc(N3CCOCC3)nc21, CN(C)c1ncnc2ccc(-c3cccnc3)cc12, CCNc1ncc2nc(-c3cn(C)c4ccccc34)c(=O)n(Cc3cccc(OC)c3)c2n1, COc1ccc(Oc2ncc3nc(C)c(=O)n(-c4ccccc4)c3n2)cc1, CN(C)Cc1ccccc1-c1nc(NCc2cccs2)c2ccccc2n1, CN(Cc1ccco1)c1ncncc1-c1cccc(C#N)c1, O=c1c(-c2ccc(F)cc2)nc2cnc(N3CCOCC3)nc2n1Cc1cccs1, CCNc1ncc2nc(-c3ccc(Cl)cc3)c(=O)n(C[C@H]3CCCO3)c2n1, COc1ccc(-n2c(=O)c(-c3cccs3)nc3cnc(N(C)C)nc32)cc1, Cn1cc(-c2nc3cnc(Oc4ccccc4)nc3n(C3CC3)c2=O)c2ccccc21, O=c1c(-c2cccs2)nc2cnc(N3CCOCC3)nc2n1Cc1ccc(F)cc1, O=c1c(-c2ccc(F)cc2)nc2cnc(Nc3ccccc3)nc2n1C[C@H]1CCCO1, c1ccc(Nc2cc(-c3ccoc3)ncn2)cc1, COc1ccc(Oc2ncc3nc(-c4cn(C)c5ccccc45)c(=O)n(C4CC4)c3n2)cc1, COCCNc1ncncc1-c1c(C)noc1C, Cc1noc(C)c1-c1ccc2ncnc(Nc3ccc(F)cc3)c2c1, O=c1c(-c2cccs2)nc2cnc(N3CCOCC3)nc2n1Cc1cccs1, Cc1noc(C)c1-c1ccc2ncnc(N(C)C)c2c1, CC(=O)NCCNc1ncnc2ccc(-c3c(C)noc3C)cc12, CN(C)c1ncc2nc(-c3cn(C)c4ccccc34)c(=O)n(C[C@H]3CCCO3)c2n1, CN(Cc1ccco1)c1ncncc1-c1ccoc1
